Cell count and activation data for 5 molecules are collected here from PubChem BioAssay AID1961 (Sanford-Burnham Center for Chemical Genomics, 2009).

Assay [1] is described as follows: selective activators of receptor GPR55 – imaging, U2OS cells, beta-arrestin-GFP redistribution, primary screen (AID 1961).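 For activation: plate controls were DMSO negative control for no effect and LPI positive control for full effect.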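 Note: U2OS osteosarcoma cells stably expressing GPR55 and beta-arrestin-GFP.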 To be noted: measured here: cytotoxicity, cells analyzed, at 10 µM.
The target in assay [2] is G-protein coupled receptor 55 (Homo sapiens) (UniProt Q9Y2T6). The description is as above. Particulars: at 10 µM, stronger effect = higher value.
G-protein coupled receptor 55 (Homo sapiens), sequence (Q9Y2T6 whole entry, looked up): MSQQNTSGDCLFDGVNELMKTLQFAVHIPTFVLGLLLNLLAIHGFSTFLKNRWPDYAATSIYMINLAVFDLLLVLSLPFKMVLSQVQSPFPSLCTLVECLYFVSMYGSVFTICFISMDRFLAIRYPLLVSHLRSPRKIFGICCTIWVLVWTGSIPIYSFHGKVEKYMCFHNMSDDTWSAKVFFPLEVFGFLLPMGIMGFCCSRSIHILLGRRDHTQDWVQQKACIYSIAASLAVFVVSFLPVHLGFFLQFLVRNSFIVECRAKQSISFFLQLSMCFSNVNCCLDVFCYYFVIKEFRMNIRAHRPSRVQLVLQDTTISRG

About 140 (0.048%) of roughly 290,000 compounds were called active.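 Rule for the calls: active = activation above 40% with more than 50 cells counted in the well; inconclusive = wells holding fewer than 50 cells, flagged as toxic or sparse; inactive = the rest.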 The entries come from a sample that favours actives as a whole.

In assay [1], `CN1/C(=C\C=C2C(=O)NC(=S)NC2=O)C(C)(C)c2ccccc21` had a cell count of 268 cells. For the same molecule, the activation in assay [2] is 57.7% (active).

Take `CN1/C(=C\C=Nc2ccccc2)C(C)(C)c2ccccc21`: the cell count in assay [1] was 360 cells. Besides, the activation in assay [2] is -0.1% (inactive).

Take `N[C@@H](Cc1c[nH]c2ccccc12)c1nnc(SCc2ccc(Cl)cc2)o1`: in assay [1], the cell count was 304 cells. The activation in assay [2] was 0.1% (inactive).

In turn, `CC(=Nc1ccccc1N)c1c(O)n(C)c(=O)[nH]c1=O` had a cell count in assay [1] of 323 cells. Further, the activation in assay [2] was 0.7% (inactive).

Molecule `CN1/C(=C\C=C2C(=O)NC(=O)NC2=O)C(C)(C)c2ccccc21` registered a cell count in assay [1] of 294 cells. In assay [2], the activation was 0.4% (inactive).
